Most compounds without a hit are left out; they make up all but 27% or so of the library.
Cav3 T inh – Cav3.2 calcium influx blockers – cell-based, Fluo-4 calcium fluorescence, FDSS, MLSMR library, primary screen. hit rate 4% among 100,000. AID 449739, 2010. B-score at 10 µM. Cav3.2-expressing cells; active compounds read low;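 active means single-dose well whose peak fluorescence ratio is a statistical outlier from its plate by either plate-standardised score or position-corrected B-score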
CYP2C19 inh – blockers of cytochrome P450 2C19 activity – biochemical, luminescence, ADME assay, primary screen | P33261 | CYP2C19 Supersomes, luciferin-H EGE luminescence, 30 min | inhibition, % at 5 µM | AID 778, 2007 | hit rate 21% among 96,000;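 active means CYP2C19 inhibition above a set limit at 5 µM in the primary screen, cut at about 50% in these data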
CYP2C19 act – human CYP2C19 activators, primary screen, biochemical, luminescence; Cytochrome P450 2C19 (Homo sapiens), P33261; recombinant CYP2C19, luciferin-H EGE luminescence; active compounds read high; 0 = fully inhibited enzyme, 1 = untreated enzyme; activation factor at 5 µM; 96,000 tested, under 10 active; AID 1025, 2008;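 active means activation factor of at least 2 at 5 µM in the primary screen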
Pyk2 oligo antag – antagonists of Pyk2 self-association, primary screen, Q293 cells, FERM NanoBiT luminescence, HTS | Protein-tyrosine kinase 2-beta (Homo sapiens), Q14289 | active compounds read low | z-score (the deposit names both 25 µM and 10 µM) | hit rate 0.83% among 99,000 | AID 1347419, 2020;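 active means Z-score of -3 or lower, scaled per plate to the spread of control and sample wells; inactive means z-score above -3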;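 further: negative z-score means lost luminescence so less FERM oligomerization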
CYP2C9 inh – blockers of cytochrome P450 2C9 activity – biochemical, luminescence, ADME assay, primary screen; P11712; CYP2C9 Supersomes, luciferin-H conversion; inhibition, % at 5 µM; hit rate 20% among 96,000; AID 777, 2007;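 active means blocking of liver enzyme CYP2C9 beyond about 50% at 5 µM, limit read from the data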
CYP2C9 act – human CYP2C9 activators, primary screen, biochemical, luminescence; Cytochrome P450 2C9 (Homo sapiens), P11712; recombinant CYP2C9, luciferin-H conversion; active compounds read high; factor 1 = untreated enzyme, 0 = blocked; activation factor at 5 µM; hit rate 1.4% among 96,000; AID 1024, 2008;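 active means activation factor of 2 or more for CYP2C9 at a 5 µM dose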
Each line names hits and unclear results; the compound was inactive in the other large screens.

COc1ccc(NC(=O)c2cccc(OC(F)F)c2)cc1Cl	CYP2C19 inh 69
Cc1cccc(CN(C)CCc2ccccn2)c1	none
CCCC(=O)c1c[nH]c(C(=O)NCCc2ccccn2)c1	none
COc1ccc(-c2nc3ccccc3c(=O)n2CCN2CCOCC2)cc1	none
Cc1ccc(Cl)cc1N1CCN(C(=O)CN2C(=O)c3cccc4cccc2c34)CC1	CYP2C9 act 2
COc1ccc(CN(CC2CCCO2)S(=O)(=O)c2ccc(C(=O)O)cc2)cc1OC (stereo not drawn)	none
CCOc1ccc(C(C)=O)cc1Cn1nc(C(=O)O)c2ccccc2c1=O	none
CC(=O)NC1(C(F)(F)F)C(=O)N(Cc2ccccc2)C2=C1C(=O)CC(C)(C)C2 (stereo not drawn)	none
CCOc1ccc(C2=NNC(c3cccs3)=Nc3ccc(OC)cc32)cc1OCC	Cav3 T inh -8.1 (no result: CYP2C19 inh, CYP2C19 act, CYP2C9 inh, CYP2C9 act)
CCc1ccccc1NC(=O)Cn1nc(C(F)(F)F)cc1C1CC1	CYP2C19 inh 83.0
Cc1ccccc1CS(=O)(=O)c1nnc([C@H](Cc2ccccc2)NC(=O)OC(C)(C)C)o1	CYP2C9 inh 66
O=C(Nc1ncn[nH]1)c1c(Cl)ccc(Cl)c1Cl	CYP2C19 inh 87.5
CCCC(C)C(=O)Nc1ccc(Cl)cn1 (stereo not drawn)	CYP2C19 inh 53
CCc1ccc(CC2S/C(=C(\C#N)C(C)=O)NC2=O)cc1 (stereo not drawn)	CYP2C9 inh 78
Cc1[nH]nc2c1C(c1ccc3c(c1)OCO3)C(C#N)=C(N)O2 (stereo not drawn)	CYP2C19 inh 60, CYP2C9 inh 57
O=c1c2ccccc2[nH]c(=S)n1CCCN1CCOCC1	CYP2C19 inh 59.9 (no result: Cav3 T inh)
CCCc1nnc(NC(=O)CCC(=O)N2CCCCCC2)s1	none
O=C(COc1ccccc1)Nc1ccc(-c2nnc(-c3ccco3)o2)cc1	none
Cc1ccc(C(=O)OCc2cn3ccccc3n2)cc1	CYP2C19 inh 83.0, CYP2C9 inh 58.8
Cc1ccc(S(=O)(=O)N(c2nc(N(C)C)nc(N(C)C)n2)n2cnnc2)cc1	CYP2C9 inh 54
COc1cccc(-c2cc(C(=O)N3CCN(c4ncccn4)CC3)c3ccccc3n2)c1	CYP2C19 inh 73, CYP2C9 inh 96 (no result: Cav3 T inh)
Cc1[nH]n2c(=O)cc(-c3ccc([N+](=O)[O-])cc3)nc2c1-c1ccccc1	Cav3 T inh -4.4 (no result: CYP2C19 inh, CYP2C19 act, CYP2C9 inh, CYP2C9 act)
COc1ccc(C(=O)Nc2c(N)nc(SCC(=O)N3CCCCCC3)[nH]c2=O)cc1OC	none (no result: CYP2C19 inh, CYP2C19 act, Pyk2 oligo antag, CYP2C9 inh, CYP2C9 act)
CC1CC(C)CN(S(=O)(=O)c2ccccc2[N+](=O)[O-])C1 (stereo not drawn)	none (no result: Cav3 T inh, CYP2C19 inh, CYP2C19 act, CYP2C9 inh, CYP2C9 act)
Cc1ccc(S(=O)(=O)N2CCOCC2)cc1NC(=O)Cn1cc(C(F)(F)F)cc(Cl)c1=O	none (no result: Cav3 T inh, CYP2C19 inh, CYP2C19 act, CYP2C9 inh, CYP2C9 act)
CCC(=O)Nc1cccc(-n2nnnc2SCC(=O)NCc2ccco2)c1	CYP2C19 inh 58, CYP2C9 act 2.3
O=C1N(Cc2ccccc2F)c2ccccc2C12OCCCO2	CYP2C19 inh 57.3
CSc1nc2sc3c(c2c(=O)n1C1CCCCC1)CCN(C)C3	none
N#C/C(=C\C1CC2C=CC1C2)c1nc2ccccc2[nH]1 (stereo not drawn)	none
O=C(Cn1ccc2ccccc2c1=O)NCCC(=O)NC1CCN(Cc2ccccc2)CC1	none
COC(=O)C1=C(C)C(c2ccc(OC)cc2)NC(=S)N1 (stereo not drawn)	none
CCOC(=O)c1cc(S(=O)(=O)NC2CCN(C(=O)OCC)CC2)cn1C	CYP2C9 inh 57
O=C(NCc1ccccn1)c1cn(Cc2ccccc2)nn1	none
Cc1ccc(Cn2c(NCCCn3ccnc3)nc3c2c(=O)n(C)c(=O)n3C)cc1	CYP2C19 inh 98, CYP2C9 inh 99
COC(=O)/C=C/c1cc(F)ccc1S(=O)(=O)NC(C)(C)C	none (no result: CYP2C19 inh, CYP2C19 act, Pyk2 oligo antag, CYP2C9 inh, CYP2C9 act)
CCc1nnc(NC(=O)CSc2nnc(CSc3nc(C)cc(C)n3)n2C)s1	none
O=C(NC1CCCC1)c1sc(=S)n2c1[nH]c(=O)c1ccccc12	Pyk2 oligo antag -3.1, CYP2C9 inh 93
CCOC(=O)c1cccc(NC(=O)CN(C)S(=O)(=O)c2cnc[nH]2)c1	CYP2C19 inh 54, CYP2C9 inh 94

From PubChem BioAssay
